Data on 40 compounds can be found in PubChem BioAssay (NCATS).

Structures are written as SMILES. Inconclusive results are not listed. Where a call stands in place of a potency, no number is given. Activity calls are given as the source filed them. Calls come from the whole dose curve; as a rule, active = well fitted cell-killing curve with a large enough effect; inconclusive = small, poorly fitted or top-dose-only effect, or effect the other way; inactive = no such curve, though single readings can be large or run the other way.
Potency is the fitted concentration of half-maximal effect.

The nature of this test: Quantitative High-Throughput drug screen in 47 multiple myeloma cell lines against the NCATS MIPE library collection: FR4_PLB cell viability assay (AID 1918924; note: nearly all actives have a fitted effect of over 35% in size). To be noted: FR4_PLB myeloma cells viability, CellTiter-Glo ATP, 48 h; series mostly up to 45.8 µM. An excerpt: PI: Beverly A. Mock Ph.D.
Laboratory of Cancer Biology and Genetics,
Center for Cancer Research, National Cancer Institute,
National Institute of Health, Bethesda, Maryland
Drug resistance and disease progression are common in multiple myeloma (MM) patients, underscoring the need for new therapeutic combinations. […] We hypothesized that effective combinations would reduce MYC expression and enhance p16 activity. […] These preclinical data identify potentially useful drug combinations for evaluation in drug-resistant MM and reveal potential mechanisms of combined drug sensitivity.
Described herein is the primary MIPE qHTS used to cherrypick compounds. Validated compounds were then further tested for potential synergistic activiy.
[1] Peat TJ, Gaikwad SM, Dubois W, Gyabaah-Kessie N, Zhang S, Gorjifard S, Phyo Z, Andres M, Hughitt VK, Simpson RM, Miller MA, Girvin AT, Taylor A, Williams D, D'Antonio N, Zhang Y, Rajagopalan A, Flietner E, Wilson K, Zhang X, Shinn P, Klumpp-Thomas C, McKnight C, Itkin Z, Chen L, Kazandijian D, Zhang J, Michalowski AM, Simmons JK, Keats J, Thomas CJ, Mock BA. Drug combinations identified by high-throughput screening promote cell cycle transition and upregulate Smad pathways in myeloma. Cancer Lett. 2023 Aug 1;568:216284. doi: 10.1016/j.canlet.2023.216284. Epub 2023 Jun 24. PMID: 37356470; PMCID: PMC10408729.
SEQUENCE No. (e.g., 1, 2, 3, etc.); […] (e.g., Cells, Incubation, Reagent, etc.); VALUE and DESCRIPTION.
1; Cells; 5 uL; white, solid bottom 1536-well Greiner assay plate.
2; Compounds; 23 nL; Kalypsis pin tool (Wako USA) equipped with a 1536-well pin head to transfer to the assay plates.
3; Incubation; 48 hours; 37C incubation.
4; Reagent;5uL; CellTiter Glo (Promega).
5; Detector; 425V; Luminescence; Viewlux PerkinElmer.
NOTES (numbers refer to Sequence numbers above)
1. The cell-based screening methods employed in this study were like those previously published. Briefly, the corresponding myeloma cell lines were screened in 1,536-well plates with 500 cells, 5-uL per well for inhibition of cell viability (assessed by measuring ATP levels with CellTiterGlo).
2. NCATS MIPE 4.0 library of approved and investigational drugs were added using the Kalypsis pin tool. Wells treated with DMSO only for 100% viability and media only wells for 0% viability were used as controls.
3. The assay plates were covered and incubated for 48 hours in a 37C, 5% CO2 incubator with controlled humidity.
4. After 48 hours, CellTilter-GloTM luminescent substrate mix (Promega) reagent was added to the assay plate and plates we incubated for 5 min at room temperature.
5. Signal was measured as median relative luminescence units on a ViewLux (PerkinElmer) multiplate reader.
[1] Heske CM, Davis MI, Baumgart JT, Wilson K, Gormally MV, Chen L, Zhang X, Ceribelli M, Duveau DY, Guha R, Ferrer M, Arnaldez FI, Ji J, Tran HL, Zhang Y, Mendoza A, Helman LJ, Thomas CJ. Matrix Screen Identifies Synergistic Combination of PARP Inhibitors and Nicotinamide Phosphoribosyltransferase (NAMPT) Inhibitors in Ewing Sarcoma. Clin Cancer Res. 2017 Dec 1;23(23):7301-7311. doi: 10.1158/1078-0432.CCR-17-1121. Epub 2017 Sep 12. PMID: 28899971; PMCID: PMC6636827.
Background: In ATP-based viability assays light output follows the ATP content of the culture.
Turning to `C[C@@H](CN1CC(=O)NC(=O)C1)N1CC(=O)NC(=O)C1`, the Potency result is “inactive”. For `CCN1CCCC1CNC(=O)c1cc(S(N)(=O)=O)ccc1OC` (stereo not given), the Potency entry is “inactive”.

For `C#CCN[C@@H]1CCc2ccccc21`, the Potency result is “inactive”. Next, `N=C(N)c1ccc(OCCCCCOc2ccc(C(=N)N)cc2)cc1`: 18.7 µM (active); `COc1cc2nc(N3CCCN(C)CC3)nc(NC3CCN(Cc4ccccc4)CC3)c2cc1OC`: 5.26 µM (active). On to `O=S(=O)(O)CCS`, for which the Potency entry was “inactive”. In the case of `CN1CCN(c2c(F)cc3c(=O)c(C(=O)O)cn4c3c2OCN4C)CC1`, the Potency entry was “inactive”.

As for `O=C(O)CSCC(=O)NC1CCSC1=O` (stereo not given), the Potency result is “inactive”. For the compound `COc1c(N2CCNC(C)C2)c(F)cc2c(=O)c(C(=O)O)cn(C3CC3)c12` (stereo not given), the Potency entry was “inactive”. Take `CCN(C)C(=O)Oc1cccc([C@H](C)N(C)C)c1`: the Potency result is “inactive”.

As to `COC(=O)Nc1nc2ccc(S(=O)c3ccccc3)cc2[nH]1` (stereo not given), the Potency was 7.43 µM (active). With `NC(=O)c1cccc(N)c1`, the Potency entry is “inactive”. In the case of `Cn1c(=O)c2c(ncn2CC(O)CO)n(C)c1=O` (stereo not given), the Potency result was “inactive”. Consider `Nc1ccc(S(=O)(=O)Nc2ccccn2)cc1`, for which the Potency entry is “inactive”.

`CC(N)C12CC3CC(CC(C3)C1)C2` (stereo not given): the Potency entry was “inactive”. In the case of `COc1ccccc1OCC(O)COC(N)=O` (stereo not given), the Potency result is “inactive”. As to `CC(=O)[C@H]1CC[C@H]2[C@@H]3CC=C4C[C@@H](O)CC[C@]4(C)[C@H]3CC[C@]12C`, the Potency entry is “inactive”. For `CC(C)NCC(O)c1ccc(NS(C)(=O)=O)cc1` (stereo not given), the Potency result is “inactive”. The entry for `CC(C)OC(=O)OCOP(=O)(CO[C@H](C)Cn1cnc2c(N)ncnc21)OCOC(=O)OC(C)C` is “inactive”. Turning to `C[C@]12C=CC(=O)C=C1CC[C@@H]1[C@@H]2C(=O)C[C@@]2(C)[C@H]1CC[C@]2(O)C(=O)CO`, the Potency result was “inactive”. Next, `Oc1c(Cl)cc(Cl)c2cccnc12`: 18.7 µM (active).

As for `CC[C@H](NC(C)C)[C@H](O)c1ccc(O)c2[nH]c(=O)ccc12`, the Potency entry was “inactive”. In the case of `CCOC(=O)c1ccc(OC(=O)CCCCCN=C(N)N)cc1`, the Potency entry is “inactive”.

For the compound `Nc1nc(F)nc2c1ncn2[C@@H]1O[C@H](CO)[C@@H](O)[C@@H]1O`, the Potency was 0.187 µM (active). As to `CC(C)C[C@H](NC(=O)[C@H](CCc1ccccc1)NC(=O)CN1CCOCC1)C(=O)N[C@@H](Cc1ccccc1)C(=O)N[C@@H](CC(C)C)C(=O)[C@@]1(C)CO1`, the Potency was 0.0083 µM (active).

Take `N[C@@H](Cc1ccc(O)c(O)c1)C(=O)O`: the Potency entry was “inactive”.

Turning to `CC(=O)CC(c1ccccc1)c1c(O)c2ccccc2oc1=O` (stereo not given), the Potency result was “inactive”.

On to `CC[C@H](C)C(=O)O[C@H]1C[C@@H](C)C=C2C=C[C@H](C)[C@H](CC[C@@H]3C[C@@H](O)CC(=O)O3)[C@H]21`, for which the Potency is 11.8 µM (active).

`COc1cccc(N(C)C(=S)Oc2ccc3c(c2)CCCC3)n1`: the Potency entry was “inactive”. As to `CCN(CC)CC#CCOC(=O)C(O)(c1ccccc1)C1CCCCC1` (stereo not given), the Potency entry was “inactive”.

In the case of `C[C@@H]1C[C@H]2[C@@H]3CCC4=CC(=O)C=C[C@]4(C)[C@@]3(Cl)[C@@H](O)C[C@]2(C)[C@@]1(OC(=O)c1ccco1)C(=O)CCl`, the Potency was 26.4 µM (active).

Turning to `NNC(=O)c1ccncc1`, the Potency entry was “inactive”. The entry for `CN(C)CCc1c[nH]c2ccc(CS(=O)(=O)N3CCCC3)cc12` is “inactive”; for `OC(Cn1cncn1)(Cn1cncn1)c1ccc(F)cc1F` it is “inactive”; for `O=C(O)c1ccc(-n2nc(-c3ccccc3O)nc2-c2ccccc2O)cc1` it is 23.5 µM (active). With `COC(=O)Nc1nc2ccc(C(=O)c3ccccc3)cc2[nH]1`, the Potency is 0.296 µM (active). As to `CN(Cc1cc(Br)cc(Br)c1N)C1CCCCC1`, the Potency entry is “inactive”. In the case of `CO[C@@]12[C@H](COC(N)=O)C3=C(C(=O)C(C)=C(N)C3=O)N1C[C@@H]1N[C@@H]12`, the Potency was 26.4 µM (active). As for `S=P(N1CC1)(N1CC1)N1CC1`, the Potency entry was “inactive”.

Consider `CN1CCCC(n2nc(Cc3ccc(Cl)cc3)c3ccccc3c2=O)CC1` (stereo not given), for which the Potency was 23.5 µM (active).
